Screens as filed in PubChem.
Compounds with a hit are over-represented: about 1.7% of the library has one in this group of screens.
PTHR1 ag = agonists of human PTHR1 parathyroid hormone receptor. Potency, µM (highest dose often 115 µM), without a hit: at the highest dose activation, usual class: activators. AID 743266. Q03431. hit rate 0.075% among 410,000. HEK293 GP2 PTHR1 cells, GloSensor cAMP luminescence, 1 h; note: potency is the fitted concentration of half-maximal effect; nearly all actives have a fitted effect of over 55% in size
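HEK-293-derived GP2 cells expressing PTHR1 and a GloSensor cAMP reporter, 3,000/well, plated overnight, given luciferin plus IBMX (each 0.5 mM as added) for 1 h at 37 °C, then compound for 1 h at 37 °C. Luminescence was read after 15 min at room temperature.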
GLP1R inv ag = GLP-1 receptor (human) inverse agonism; Potency, µM (doses to about 38.3 µM), inactives show at the top dose activity change, negative = inhibition, actives largely listed as inhibitors; P43220; AID 624417; HEK293 GLP-1R CRE-luciferase, luminescence, 24 h; GLP-1R form is constitutively active; hit rate 1.6% among 410,000; note: potency is the fitted concentration of half-maximal effect; % is set by controls: 0 for no effect and ±100 for the full control effect; nearly all actives have a fitted effect of over 55% in size
Target sequence (P43220 whole entry, looked up): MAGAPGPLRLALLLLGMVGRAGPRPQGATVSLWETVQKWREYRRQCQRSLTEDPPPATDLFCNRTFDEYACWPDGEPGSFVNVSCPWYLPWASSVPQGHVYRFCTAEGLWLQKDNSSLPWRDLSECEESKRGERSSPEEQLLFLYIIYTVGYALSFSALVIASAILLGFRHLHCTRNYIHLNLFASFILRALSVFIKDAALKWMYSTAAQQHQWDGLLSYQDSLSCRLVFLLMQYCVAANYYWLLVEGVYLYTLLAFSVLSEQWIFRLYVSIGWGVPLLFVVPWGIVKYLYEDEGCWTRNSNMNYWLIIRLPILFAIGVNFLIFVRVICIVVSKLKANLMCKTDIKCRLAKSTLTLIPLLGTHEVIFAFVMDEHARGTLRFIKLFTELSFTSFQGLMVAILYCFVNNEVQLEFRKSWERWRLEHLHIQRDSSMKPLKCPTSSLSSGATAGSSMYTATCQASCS
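Seeding at 200 cells/uL, 12 h culture, 24 hr compound treatment, then luciferase reagent and a luminescence read; cells are HEK293 stably expressing a constitutively active GLP-1R plus cAMP-responsive luciferase.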
GLP-1R agonist = GLP-1 receptor (human) agonism; P43220; HEK293 GLP-1R CRE-luciferase, luminescence, 4-6 h; cells express a hypersensitive GLP-1R form; Potency, µM (doses to about 45.6 µM), without a hit: top-dose activation, most hits filed as activators; hit rate 0.007% among 380,000; AID 624172; note: potency is the fitted concentration of half-maximal effect; % of control where 0% means no effect
GLP1R cytotox = cytotoxicity in counter-screen for GLP-1R inverse agonists | HEK293 cAMP-luciferase reporter cells, luminescence, 24 h | Potency, µM (top dose mostly 38.3 µM), for inactives: top-dose activity change, negative = inhibition, most hits filed as inhibitors | hit rate 0.13% among 410,000 | AID 624418;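 note: loss of luciferase light is scored as toxicity; potency is the fitted concentration of half-maximal effect; % is set by controls: 0 for no effect and ±100 for the full control effect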
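MLSMR compounds, 24 hr on cells at 37 deg C/5% CO2; luminescence after luciferase reagent (12 min RT). Inhibition counted as the undesired cytotoxic outcome.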
LDHA inh = LDHA (human) enzyme inhibition. P00338. purified LDHA, NADH/diaphorase-resazurin fluorescence; hits give low values. activity change, % (values are at about 110 or 230 µM). hit rate 0.15% among 480,000. AID 1347041; in the data active = activity change below about -30%; inconclusive = mostly about -25% to -30%;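 note: plate controls were DMSO wells for no effect and wells without enzyme for full effect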
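Enzyme activity of human lactate dehydrogenase 5 (2 nM; 0.06 mM NADH, 0.2 mM pyruvate, 5 min, RT) is measured via a resazurin/diaphorase fluorescence readout of residual NADH.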
IDH1 R132H inh = blocks human mutant IDH1 R132H enzyme | IDH1-R132H enzyme, NADPH consumption, diaphorase/resazurin fluorescence | Potency, µM (highest dose often 76.6 µM), for inactives: at the top dose activity change, negative = inhibition, most hits filed as inhibitors | hit rate 0.093% among 390,000 | AID 602179; note: potency is the fitted concentration of half-maximal effect; % is set by controls: 0 for no effect and ±100 for the full control effect; nearly all actives have a fitted effect of over 65% in size
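IDH1-R132H (0.5 ug/mL dispensed) in pH 7.5 Tris buffer was preincubated 30 min with compound, then given a substrate mix of 0.016 mM NADPH and 2 mM alpha-KG for 80 min at room temperature; remaining NADPH was read by diaphorase/resazurin fluorescence.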
* = called active by the depositor; i = inactive; ? = inconclusive; nt = no result shown; [ ] = dose if it differs, or a comment. Unless noted, calls come from the whole dose curve; as a rule, active = well fitted curve in the direction sought with a large enough effect; inconclusive = small, poorly fitted or top-dose-only effect, or another doubt; inactive = no such curve, though single readings can be large; an effect the other way counts as inactive or inconclusive.

SMILES	PTHR1 ag	GLP1R inv ag	GLP-1R agonist	GLP1R cytotox	LDHA inh	IDH1 R132H inh
COc1ccc(CCNC(=O)C2CC2)cc1OC	-9.1%[57.5 µM]	-8.3%	4.9%	10.4%	-4.8	1.0%
Cc1ccc(NC(=O)N2CCc3c([nH]c4ccccc34)C2c2ccccc2F)c(Cl)c1 (stereo unspecified)	?	10µM*	nt	-12.2%	-0.2	-8.0%
O=C(CCCCCNC(=O)N1CCn2c1nc1ccccc12)NCc1ccccc1Cl	-8.5%	7.08µM*	12.9%	-9.3%	-1.8	0.0%
Cc1cc(C(=O)O)ccc1-n1cccc1	nt	nt	nt	nt	3.1	nt
Cc1c(NP(=O)(c2ccc(Br)cc2)c2ccc(Br)cc2)c(=O)n(-c2ccccc2)n1C	i	11.2µM*	10.5%	-14.6%	0.5	-7.5%
CC(NC(=O)OCc1ccccc1)C(=O)O (stereo unspecified)	nt	nt	nt	nt	1.7	nt
Cc1ccc(NC(=O)CN(C)CC(=O)Nc2sc3c(c2C(N)=O)CCC3)cc1	-1.6%	?	12.3%	-13.5%	2.3	1.9%
Cc1ccc(Sc2ccc(NC(=O)c3n[nH]c(=O)c4ccccc34)cc2)cc1C	nt	nt	nt	nt	13.3	nt
COc1ccccc1N1CCN(C(C)C(=O)N2CC(C)OC(C)C2)CC1 (stereo unspecified)	-1.1%	-22.6%	0.3%	-6.5%	-39.4*	-4.2%
COc1ccc(CN(CCC#N)CCC2(c3ccccc3)CC(C)N(C)CC2C)cc1OC (stereo unspecified)	i	10µM*	2.8%	?	0.0	3.6%
COc1ccc(NC(=O)C2(c3ccc(C)cc3)CCCC2)cc1	nt	nt	nt	nt	-0.4	nt
COc1ccc(C(=O)C[n+]2ccc(Cl)c3ccc(Cl)cc32)cc1	nt	nt	nt	nt	-59.8*	nt
C/C(=N\NC(=S)NCCc1ccccc1)c1ccc(C)cc1	i	?	1.9%	10µM*	-0.7	-0.1%
CCOC(=O)Cc1ccc(NC(=O)c2ccccc2Br)cc1	-10.7%	?	17.4%	-9.5%	-1.7	2.5%
CN(C)c1ccc(NC(=O)CC(c2ccccc2)c2ccccc2)cc1	nt	nt	nt	nt	7.2	nt
CCNC(=S)N/N=C(\C)c1cccc(C(F)(F)F)c1	-11.3%	4.47µM*	16.2%	4.47µM*	-3.9	4.3%
O=C(CNc1nc(-c2ccccc2)nc2ccccc12)NC1CC1	nt	nt	nt	nt	12.8	nt
CN(C)c1ccc(C(=O)NNC(=O)c2ccc(Cl)cc2)cc1	i	5.4%	10.7%	0.0%	-48.4*	-5.3%
COc1ccc(CCNC(=O)C2CCC(C(C)(C)C)CC2)cc1OC (stereo unspecified)	-6.0%	10µM*	12.0%	-13.8%	0.9	5.1%
CC(C)c1ccc(CCNC(=O)c2ccc([N+](=O)[O-])cc2)cc1	-32.1%	3.55µM*	13.4%	-15.6%	0.4	1.7%
CCN(CCCNC(=O)Cn1nc(Cc2ccncc2)c2ccccc2c1=O)c1cccc(C)c1	nt	nt	nt	nt	19.4	nt
CC1=CCC(C(=O)N/N=C/c2cccs2)C(c2ccc(F)cc2)C1 (stereo unspecified)	-2.6%[57.5 µM]	10µM*	0.3%	-14.1%	-3.4	-0.7%
CC(C)CNC(=O)COC(=O)c1c2c(nc3ccccc13)/C(=C/c1cccs1)CC2	-55.6%	?	-1.5%	-8.5%[1.53 µM]	3.8	5.5%
CC(C)CNC(=S)NC(=O)c1ccc([N+](=O)[O-])cc1	i	10µM*	-6.0%	?	6.4	4.0%
CCn1nnc(NC(=S)NC(=O)c2ccc(-c3cccc(Cl)c3)o2)n1	i	-22.3%	-0.8%	5.01µM*	-6.4	-5.6%
SMILES	PTHR1 ag	GLP1R inv ag	GLP-1R agonist	GLP1R cytotox	LDHA inh	IDH1 R132H inh
COc1cc(C(=O)Nc2ncccc2C)cc(Cl)c1OC	nt	nt	nt	nt	-12.4	nt
CCc1ccc(Nc2n[n+](-c3ccccc3)c(-c3c(Cl)cccc3Cl)s2)cc1	-39.5%	?	0.9%	7.94µM*	-2.1	?
COc1ccc(C(NC(C)=O)c2ccc3cccnc3c2O)cc1OC (stereo unspecified)	nt	nt	nt	nt	10.3	nt
COc1cccc(N(C(=O)Cn2nnc(-c3ccc(C)cc3)n2)C(C(=O)NC(C)(C)C)c2c[nH]c3ccccc23)c1 (stereo unspecified)	i	?	-10.7%	-14.8%	-4.6	2.6%
COc1cccc(-c2nnc(SCC(=O)Nc3ccccc3C#N)n2-c2ccccc2)c1	nt	nt	nt	nt	-0.8	nt
C[C@H]1CN([C@@H](C)CO)C(=O)Cc2cc(NC(=O)C3CC3)ccc2O[C@H]1CN(C)Cc1ccc(Oc2ccccc2)cc1	-8.1%	10µM*	-3.0%	-7.9%	0.9	1.8%
COc1ccc(NC(=O)/C=C\C(=O)N(c2ccc(C(C)C)cc2)C(C(=O)NCc2ccco2)c2ccc(C)cc2)cc1 (stereo unspecified)	-9.9%	10µM*	nt	-19.3%	0.2	-23.1%
O=C(c1cc(COc2cccc(C(F)(F)F)c2)on1)N1CCCC1	-26.1%	-5.8%	-4.7%	0.1%	-1.2	-0.6%
C=C(C)COc1ccc(-c2[nH]ncc2Oc2cccc(OC)c2)c(O)c1	-2.9%[57.5 µM]	10µM*	-10.9%	?	-5.3	8.2%
CCN(CC)S(=O)(=O)c1cccc(NC(=O)CCNC(=O)c2ccc([N+](=O)[O-])cc2)c1	?	-9.8%	-0.4%	1.9%	1.8	-9.0%
COCC(=O)N(Cc1ccccc1)c1ccccn1	i	0.0%	-6.5%	-12.4%	3.0	2.5%
CC(C)(C)Cc1nc2ccccc2n1CCc1ccccc1	-29.6%	5.01µM*	5.5%	-3.8%	5.7	14.9%
COc1ccc(C)cc1NC(=O)c1cc2ccccc2cc1OCC(=O)Nc1ccc2c(c1)OCCO2	nt	nt	nt	nt	1.7	nt
CCN1CC(CN(C)Cc2nnc(C(C)(C)C)o2)Oc2ccccc21 (stereo unspecified)	nt	nt	nt	nt	13.3	nt
S=C1NC2(CCCCC2)N=C1c1ccc(Cl)c(Cl)c1	nt	nt	nt	nt	-1.0	nt
CC(C)c1nnc(NC(=O)c2ccc3c(c2)OCO3)s1	-40.4%	1.12µM*	-0.8%	-9.9%	-1.9	2.4%
COC1CCCN(C(=O)c2ccc3oc(Cc4ccc(Cl)cc4)nc3c2)C1 (stereo unspecified)	-12.8%	-22.6%	3.9%	-19.2%	-2.1	-4.2%
CC1=CC(C)(C)N(C(=O)c2ccccc2)c2ccc(C)cc21	-70.0%	?	-2.6%	4.4%	3.0	-0.5%
CCOc1ccc(N(C)S(=O)(=O)c2ccc(C)c(C(=O)N3CCN(Cc4ccc5c(c4)OCO5)CC3)c2)cc1	-33.6%	11.2µM*	0.3%	3.3%	0.0	-4.8%
CC(C)(C)NC(=O)C(c1ccncc1)N(C(=O)Cn1nnc(-c2ccc(F)cc2)n1)c1cccc(F)c1 (stereo unspecified)	10µM*	0.0%	-6.6%	9.7%	-2.6	-4.5%
